Source: PubChem
Rows were chosen to be rich in hits. Some 8.7% of all compounds tested hit in one or more screens of this group.
Smad3 inh = blocks human Smad3 binding to FoxH1 peptide; P84022; TR-FRET Smad3/Dy647-FoxH1 peptide binding, europium anti-His; inhibition, % at 25 µM; 88,000 tested, 0.29% active;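 active means compounds that reduce the energy-transfer binding signal between the protein and its labelled peptide by more than half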
TNAP act mid DEA = human TNAP activation, intermediate phosphate acceptor | 64,000 tested, under 10 active | activation factor at 20 µM | P05186 | purified TNAP, CDP-star luminescence, 100 mM DEA, 30 min; hits give high values; scale: 0 levamisole-inhibited, 1 vehicle-only enzyme;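 active means activation factor of at least 2 at 20 µM, relative to controls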
Cav3 T inh = human Cav3.2 channel inhibition, primary screen | Cav3.2-expressing cells, Fluo-4 calcium fluorescence FDSS; hits give low values | B-score at 10 µM | 100,000 tested, 4% active;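 active means single-dose well whose peak fluorescence ratio is a statistical outlier from its plate by either plate-standardised score or position-corrected B-score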
PostGolgi ctrl = inhibits growth of the yeast control strain. 98,000 tested, 5% active. AID 738. inhibition, % at 10 µM. efflux-deficient yeast background strain, growth absorbance A615, 16 h
PostGolgi yeast = growth inhibition of a yeast mutant, post-Golgi transport screen; inhibition, % at 10 µM; post-Golgi transport phenotypic cell assay; 98,000 tested, 0.9% active; AID 739;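 further: yeast cells grown in 1536-well plates; yeast grown about 18 h at 30C before absorbance read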
hDAT+cocaine = human DAT dopamine uptake with cocaine, either direction. Q01959. B-score at 10 µM. LLC-PK1 hDAT cells, [14C]-dopamine uptake with cocaine IC80; actives deviate in either direction. 110,000 tested, 1.3% active;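 active means Z score or B-score, a plate-position-corrected score, falls beyond the plate's 99.7% confidence bounds, in either direction; inactive means both scores lie inside the 99.7% bounds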
Large screens that a line does not name were inactive; [ ] = another dose, or the depositor's remark. Unless noted, no stated cut-off is given here; in the data, active means inhibition above about 30%; inactive means the rest.

O=C(Cc1ccccc1)OCCN1CCCCC1	none
O=C(O)/C=C/c1ccc[c]([Sb](=[O])([OH])[OH])c1	Smad3 inh 90 (no result: TNAP act mid DEA, Cav3 T inh, PostGolgi ctrl, PostGolgi yeast, hDAT+cocaine)
CCOc1ccc(-n2c(CC)nc3ccccc3c2=O)cc1	PostGolgi ctrl 31
Cc1cc(C)n(CCOC(=O)C2C(C=C(Cl)Cl)C2(C)C)n1 (stereo not given)	Cav3 T inh -6.6
CCCCCCCSc1cc(OC)c(CCN(C)C)cc1OC	PostGolgi ctrl 84 (no result: Smad3 inh, TNAP act mid DEA, Cav3 T inh)
O[C@@H]1CCCN2CCc3c([nH]c4ccccc34)[C@H]12	none (no result: Smad3 inh, TNAP act mid DEA, PostGolgi ctrl, PostGolgi yeast)
Cc1cccc(C(=O)NC(Oc2ccccc2)C(Cl)(Cl)Cl)c1 (stereo not given)	none (no result: Smad3 inh, TNAP act mid DEA)
CCC(=Nc1ccc(OC)cc1OC)c1c(O)n(C2CCCCC2)c(=O)[nH]c1=O	PostGolgi ctrl 48, PostGolgi yeast 71
COc1ccc(S(=O)(=O)NC(CC(=O)N2CCC3(CC2)OCCO3)c2ccco2)cc1 (stereo not given)	none
c1ccc2c(c1)Sc1ccccc1N2C[C@H]1CN2CCC1CC2	Smad3 inh 77 (no result: TNAP act mid DEA, Cav3 T inh, PostGolgi ctrl, PostGolgi yeast, hDAT+cocaine)
CC1(C)CC(=N[N-]C(N)=[SH+])CC(C)(C)N1.CC1(C)CC(=N[N-]C(N)=[SH+])CC(C)(C)N1.[Ni]	Smad3 inh 68 (no result: TNAP act mid DEA, Cav3 T inh, PostGolgi ctrl, PostGolgi yeast, hDAT+cocaine)
CCCCCSc1cc(OC)c(CCN)cc1OC	none (no result: Smad3 inh, TNAP act mid DEA)
COc1ccc(C(=O)N2CCOCC2)cc1S(=O)(=O)N1CCC(C)CC1	none (no result: Smad3 inh)
COc1ccc2c(c1)CC1(CN2C)C(=O)NC(=O)N(c2ccc(F)cc2)C1=O (stereo not given)	none
O=C(O)CNCP(=O)(O)O	none (no result: TNAP act mid DEA, Cav3 T inh, PostGolgi ctrl, PostGolgi yeast, hDAT+cocaine)
C=C1C[C@]2(O)[C@@]3(C)CCC(=O)C(C)(C)C3=C(O)C(=O)[C@@]2(C)[C@@H]2C(=O)O[C@@](C)(C(=O)OC)C(=O)[C@@]12C	none (no result: Smad3 inh, TNAP act mid DEA, PostGolgi ctrl, PostGolgi yeast)
O=C(c1ccco1)c1cn(Cc2ccc(Cl)cc2)c2ccccc12	none (no result: TNAP act mid DEA)
CC1CCN(S(=O)(=O)c2ccc(NN=C(C#N)C#N)cc2)CC1	Cav3 T inh -8.4 (no result: Smad3 inh, TNAP act mid DEA)
Cc1ccc2c(c1)CC1(CN2C)C(=O)NC(=O)N(CCC2=CCCCC2)C1=O (stereo not given)	PostGolgi ctrl 40
COC(=O)C(O)(c1ccc(NC(=S)NC(=O)c2ccccc2)cc1)C(F)(F)F (stereo not given)	PostGolgi ctrl 33 (no result: Smad3 inh, TNAP act mid DEA)
O=C(Oc1c(Cl)cc(Cl)c2ccccc12)N1CCCCC1	PostGolgi ctrl 37 (no result: TNAP act mid DEA)
O=C(c1cccs1)c1cn(Cc2ccccc2Cl)c2ccccc12	Cav3 T inh -6.2 (no result: TNAP act mid DEA)
CCCCCCCC(=O)NC(Oc1ccccc1[N+](=O)[O-])C(Cl)(Cl)Cl (stereo not given)	Cav3 T inh -6.9 (no result: TNAP act mid DEA)
Nc1ccc([As](=O)(O)O)cc1	none (no result: Smad3 inh, TNAP act mid DEA, PostGolgi ctrl, PostGolgi yeast)
CCCCn1c(O)c(C=NC2CCCCC2N)c(=O)[nH]c1=O (stereo not given)	hDAT+cocaine -8.8
CC(=O)C1C2c3ccccc3OC1(C)N=c1s/c(=C/c3cn(C)nc3C)c(=O)n12 (stereo not given)	none
CCC(=NCc1ccco1)c1c(O)n(C2CCCCC2)c(=O)[nH]c1=O	Cav3 T inh -6.8, PostGolgi ctrl 45
O=C(Nc1ccc(OC(=O)N2CCCC2)cc1)N1CCOCC1	none
COc1ccccc1OCCCn1cc(C(=O)c2ccco2)c2ccccc21	PostGolgi ctrl 49
CCC1CN(C)CCC1(OC(C)=O)c1ccccc1 (stereo not given)	none (no result: TNAP act mid DEA, PostGolgi ctrl, PostGolgi yeast)
NCCCP(=O)(O)CCc1ccccc1	none
CC(=O)OC1(c2ccccc2)CCN(C2CCCCC2)CC1C (stereo not given)	none (no result: Smad3 inh, TNAP act mid DEA, PostGolgi ctrl, PostGolgi yeast)
Nc1c(C(=O)NCc2ccco2)c2nc3ccccc3nc2n1CCN1CCCCC1	none
O=[As](O)(O)c1ccc(Cc2ccc([As](=O)(O)O)cc2)cc1	Smad3 inh 79 (no result: TNAP act mid DEA, Cav3 T inh, PostGolgi ctrl, PostGolgi yeast, hDAT+cocaine)
COC(=O)C1=C(c2cccc(OC)c2OC)C[C@@H]2CC[C@H]1N2C(=O)NCc1ccccc1	none (no result: Smad3 inh, TNAP act mid DEA, PostGolgi ctrl, PostGolgi yeast)
O=C1C2CCN(CC2)C1Cc1ccc(OCCOc2ccccc2)cc1 (stereo not given)	PostGolgi ctrl 43
Cc1ccc2c(c1)CC1(CN2C)C(=O)NC(=O)N(C(C)C)C1=O (stereo not given)	none
O=C1C2CCN(CC2)C1Cc1ccccc1O (stereo not given)	none (no result: TNAP act mid DEA)
CCOC(=O)N(C)c1ccc(C(O)(C(=O)OC)C(F)(F)F)cc1 (stereo not given)	none (no result: TNAP act mid DEA, PostGolgi ctrl, PostGolgi yeast)
CCCCCCn1c(O)c(C=NC2CCCCC2N)c(=O)[nH]c1=O (stereo not given)	none
CC1(C)CC(=O)C(C2(O)C(=O)NC(=O)NC2=O)=C(O)C1	Smad3 inh 65[fluorescence artefact?]
N#Cc1ccccc1Cn1cc(C(=O)c2cccs2)c2ccccc21	PostGolgi yeast 57
CNC(C(=O)c1ccccc1)C(OC(C)C)c1ccc(Cl)cc1 (stereo not given)	none (no result: TNAP act mid DEA)
Cc1ccc(N2C(=O)NC(=O)/C(=C/c3ccc(OC(=O)c4cccs4)cc3)C2=O)cc1	PostGolgi ctrl 32 (no result: Smad3 inh, TNAP act mid DEA)
CCC(=NCc1cccnc1)c1c(O)n(C2CCCCC2)c(=O)[nH]c1=O	none
O=C(c1sc2ccccc2c1Cl)N1CCC2(CC1)OCCO2	PostGolgi ctrl 46
